# According to PMC7819943, “Rice protein-binding microarrays: a tool to detect cis-acting elements near promoter regions in rice”:
# In all, about 68,000 sequences were measured (“fluorescence intensity (a.u.)”: median about 9,100, highest 2% from about 16,000 on). The entries come from a sample that favours the highest values as a whole.
# Molecular target: OsWRKY34 (Oryza sativa, UniProt Q0JBA9 1-250)
# Test: protein-binding microarray (RPBM); PBS, 2% BSA, 51.3 ng/ul salmon testes DNA, 50 uM zinc acetate, 200 nM TF, 25 C, 1 h; high values mean tight binding
# Details: protein: recombinant; tags: N-terminal polyhistidine and DsRed monomer fusion (pET32a); label: CyDye5-dUTP incorporated in the synthesized complementary strand; 3' TTTTT single-stranded linker to array surface; dsDNA, one strand shown
# Method in brief: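 Using Ni–NTA, transcription factors fused N-terminally to polyhistidine and DsRed were purified after expression in E. coli BL21-CodonPlus. These were incubated at 200 nM with a blocked, double-stranded custom Agilent array for 1 h at 25 °C in a buffer containing 50 µM zinc acetate, and the array was washed. The binding signal is per-feature fluorescence intensity (arbitrary units) on an Axon 4000B scanner.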
# Chain of OsWRKY34 (Q0JBA9 entry or part of it): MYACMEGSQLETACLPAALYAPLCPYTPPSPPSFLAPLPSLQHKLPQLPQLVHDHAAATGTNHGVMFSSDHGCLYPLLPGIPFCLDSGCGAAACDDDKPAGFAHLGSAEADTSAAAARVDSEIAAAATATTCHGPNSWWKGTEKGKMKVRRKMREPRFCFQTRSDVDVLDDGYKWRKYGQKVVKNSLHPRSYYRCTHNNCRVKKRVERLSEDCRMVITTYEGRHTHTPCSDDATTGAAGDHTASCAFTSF
row,Sequence,binding signal
1,GTGTGGCGGACATGTGGGCCCATGATTTTTATTATTTTTCCGGAGTCACCTAGTGCAG,9790 fluorescence intensity (a.u.)
2,CTTCTTCTATATCTGTAATCTTTCCTTATCTCCTCCCATGCGGAGTCACCTAGTGCAG,8520 fluorescence intensity (a.u.)
3,GTATAGGGGAGAGGGTGGGCGGGTGATCACTGGGTGGGTGCGGAGTCACCTAGTGCAG,12200 fluorescence intensity (a.u.)
4,ACACCGTTGACTTTTCGACTAACGTTTGACCATTTGTTTTCGGAGTCACCTAGTGCAG,49300 fluorescence intensity (a.u.)
5,TCAGTCATCGTAAATTATTGTGATTTTTTAGGGAGGGGTGCGGAGTCACCTAGTGCAG,9130 fluorescence intensity (a.u.)
6,AACCTCCACACACCCGCTCATACTACAAGCTAGGTAATCACGGAGTCACCTAGTGCAG,8040 fluorescence intensity (a.u.)
7,AGGCAACACATACAATGTATCACCTCTAACACACAAATACCGGAGTCACCTAGTGCAG,8410 fluorescence intensity (a.u.)
8,TTGCTTGTTGATTGATTCGTTTTTGTCAATTTTGAAGTTTCGGAGTCACCTAGTGCAG,8470 fluorescence intensity (a.u.)
9,ACCTAGATCCACCTCGTTAGTTTATTTTGTGAGAGTGCTCCGGAGTCACCTAGTGCAG,9140 fluorescence intensity (a.u.)
10,TTGACCACCAAGCTCCTGCTTCTTGCAATCTTGATCGATACGGAGTCACCTAGTGCAG,9170 fluorescence intensity (a.u.)
11,CAAACCTGTGTACTTTCTACGTGTTTTTTCTATGTTTCCGCGGAGTCACCTAGTGCAG,12100 fluorescence intensity (a.u.)
12,AGGCGAGCGAGACGGCGGCGGGCGGGCGGGGCGGGCGACGCGGAGTCACCTAGTGCAG,14800 fluorescence intensity (a.u.)
13,TCTCCGTTGTAATATGTTCTTTGTCCTCGATGTGTTTCCGCGGAGTCACCTAGTGCAG,11400 fluorescence intensity (a.u.)
14,ACTTTGATTGGGCTGGGTTCATATGAGATTAGGGGAAAAACGGAGTCACCTAGTGCAG,13500 fluorescence intensity (a.u.)
15,CAGCCATCGCCTCCCCGACTCCCGTCGTTGTCCACCCCGTCGGAGTCACCTAGTGCAG,8260 fluorescence intensity (a.u.)
16,TGGGAAGTACATATGTAATGTTGTTTATTTATTTTTGTTTCGGAGTCACCTAGTGCAG,9860 fluorescence intensity (a.u.)
17,CTCCGTCCCATAATATAAGGGATTTTGACTTTTTACTTGCCGGAGTCACCTAGTGCAG,11200 fluorescence intensity (a.u.)
18,CATCTGATCGGCATCGGCATCGTCCTCGTCCTCGGCATCACGGAGTCACCTAGTGCAG,9990 fluorescence intensity (a.u.)
19,TTTACAGTTGATTTTGACGGGTTTGTTGGCGAGGATTTTTCGGAGTCACCTAGTGCAG,9360 fluorescence intensity (a.u.)
20,CTAGTTGCTCCTAACTTGGCCTACTGTCCTCCATCTCCAACGGAGTCACCTAGTGCAG,9280 fluorescence intensity (a.u.)
21,GGCGGGGCGGCGGAGGTGGTGGTGGGGAGGGCGAGAGATGCGGAGTCACCTAGTGCAG,23400 fluorescence intensity (a.u.)

row,Sequence,binding signal
1,CGCGGTGTGCCGGGGAGGGAGGTGGTGGTTGAGGTTGAGGCGGAGTCACCTAGTGCAG,11700 fluorescence intensity (a.u.)
2,CACCTTCTTTTTCTCTCTCTCTCTCTCTCTCTTTCTCATCCGGAGTCACCTAGTGCAG,10300 fluorescence intensity (a.u.)
3,TCGGCTTGGTGGGGCTGGAGAACGTCTTTTCTCAATTGTGCGGAGTCACCTAGTGCAG,22000 fluorescence intensity (a.u.)
4,GGCGTTGGTCACCTCCCGTGAGTCGTCCTCTATTCCTCTTCGGAGTCACCTAGTGCAG,11100 fluorescence intensity (a.u.)
5,ATCCATCACATCACGAAACCACTTCATGTACTCTTAACATCGGAGTCACCTAGTGCAG,8080 fluorescence intensity (a.u.)
6,AAGGTTCGTTTCATTTTTTTTTACTTAATTAACTATTCCTCGGAGTCACCTAGTGCAG,8740 fluorescence intensity (a.u.)
7,GCTACTACTGCTGCTGCTGCTACTTATCCACCGCTTTTTTCGGAGTCACCTAGTGCAG,13600 fluorescence intensity (a.u.)
8,TATTTTTGGGTTGGGTTTGGGTTGGGTTGGGTCGAGTTGGCGGAGTCACCTAGTGCAG,26100 fluorescence intensity (a.u.)
9,ATAGGTAGATTGTTGGTGATGCTCTAAGGGTGGGTTTTGACGGAGTCACCTAGTGCAG,13400 fluorescence intensity (a.u.)
10,AAGATCTCCCAGGCCTCGTGTTTTACGTCAACTGGTTGTACGGAGTCACCTAGTGCAG,8270 fluorescence intensity (a.u.)
11,TTTGTGGGTGATGGTGGGTGGGAGTGGGATAGGGCGGCCCCGGAGTCACCTAGTGCAG,17000 fluorescence intensity (a.u.)
12,ATTTTTACCCTTCTCCTGTGTTTTTGTTGCTGTGATTCAACGGAGTCACCTAGTGCAG,8570 fluorescence intensity (a.u.)
13,GTAGTGCTGATGTTGTACTGTGTTTTTTTACCCGTTTTATCGGAGTCACCTAGTGCAG,11500 fluorescence intensity (a.u.)
14,CCTCGTTTTTTTTTTTGGGTTCATCTCGTGTGTTCCGTGACGGAGTCACCTAGTGCAG,18400 fluorescence intensity (a.u.)
15,AAGAACACAACACACTTGATATATATACCTCACACACACTCGGAGTCACCTAGTGCAG,8060 fluorescence intensity (a.u.)
16,TTCATTTTCAATTCCCGTCCTCATTCTTCTTATGATATTTCGGAGTCACCTAGTGCAG,8930 fluorescence intensity (a.u.)
17,AGCTGAGGGGCGGCGGCGGCTGGCAAGGGGCGGCGGCGGCCGGAGTCACCTAGTGCAG,10900 fluorescence intensity (a.u.)
18,AACCACTCGCTTCCAAACAATCCAAACCTTCCATGCCATTCGGAGTCACCTAGTGCAG,64700 fluorescence intensity (a.u.)
19,CATTCTTGTCTGTAGCTTATTTGTTCGTGTTCATTAGTTTCGGAGTCACCTAGTGCAG,13500 fluorescence intensity (a.u.)
20,AGGAGAGAAAGGAAGGTGGTGTGGGTGGTTGGTGGTGGTGCGGAGTCACCTAGTGCAG,10300 fluorescence intensity (a.u.)
21,AGGTGGGGAGCGGCGGACTCGCGGTTGGGTTTGTGTGGTTCGGAGTCACCTAGTGCAG,14200 fluorescence intensity (a.u.)
